# According to ChEMBL document CHEMBL3988442, “University of Dundee, Small-Polar-MMV Screening Library” (2021):
# Molecular target: T1, Tyrosyl-tRNA synthetase, putative (Trypanosoma cruzi (strain CL Brener)) (UniProt Q4DSP6)
# T1 sequence (whole entry): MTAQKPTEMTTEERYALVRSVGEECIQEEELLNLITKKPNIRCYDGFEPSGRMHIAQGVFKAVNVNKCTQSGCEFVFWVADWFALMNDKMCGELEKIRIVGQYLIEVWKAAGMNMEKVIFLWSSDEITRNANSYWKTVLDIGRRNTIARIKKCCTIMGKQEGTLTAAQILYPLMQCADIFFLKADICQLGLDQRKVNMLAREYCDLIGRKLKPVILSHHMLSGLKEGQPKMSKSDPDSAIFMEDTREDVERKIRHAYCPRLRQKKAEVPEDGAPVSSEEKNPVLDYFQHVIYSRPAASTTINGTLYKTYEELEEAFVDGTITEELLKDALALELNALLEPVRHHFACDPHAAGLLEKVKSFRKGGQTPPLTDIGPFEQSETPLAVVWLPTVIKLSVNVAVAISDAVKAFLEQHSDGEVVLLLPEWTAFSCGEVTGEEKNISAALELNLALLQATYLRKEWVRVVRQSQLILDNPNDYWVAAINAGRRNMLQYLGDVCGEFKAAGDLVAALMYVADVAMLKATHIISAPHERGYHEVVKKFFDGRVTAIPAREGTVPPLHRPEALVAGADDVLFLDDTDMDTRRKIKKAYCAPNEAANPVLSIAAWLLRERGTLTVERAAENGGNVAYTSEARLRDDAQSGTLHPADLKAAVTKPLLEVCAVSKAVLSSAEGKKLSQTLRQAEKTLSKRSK
# Test: Trypanosoma cruzi tyrosyl tRNA synthetase (TcYRS) _High Tyrosine SOP; further: in the data most compounds retested in dose-response had high values
# Format: functional
# Set-up: scale not given: direction of the effect not stated beside the values
# Settings: 30 µM
row,SMILES,Percent Effect
1,Cc1cnn(CC2CCCCN2CCC(=O)Nc2cc(C)on2)c1 (stereo not drawn),1.04%
2,CNS(=O)(=O)Cc1ccc(CNC(=O)Nc2cn[nH]c2)cc1,2.46%
3,Cc1c(C(=O)NC(CN2CCCC2=O)c2ccccc2)cnn1C (stereo not drawn),3.43%
4,O=C(O)c1nnn(-c2ccc(F)c(F)c2)c1-c1ccncc1,2.13%
5,Cc1ccccc1CCNC(=O)C1CC(=O)N(CC(F)(F)F)C1 (stereo not drawn),5.42%
6,CC(C)CN1CCCC2(CCN(C(=O)c3cnccn3)C2)C1 (stereo not drawn),3.17%
7,O=C(NCC(F)(F)F)C1CSCN1S(=O)(=O)c1ccc(F)cc1 (stereo not drawn),13.5%
8,CO[C@@H]1CC[C@H]2[C@H]1OCCN2C(=O)C1=CCCC1,-2.12%
9,COCC1CN(Cc2ccc(C)o2)Cc2cn(C)nc21 (stereo not drawn),10.4%
10,Cc1cc(NC(=O)CCc2ccsc2)n(C)n1,1.05%
11,O=C(Cc1ccc(O)c(Cl)c1)N1CCCCC1CCn1cccn1 (stereo not drawn),3.7%
12,Cc1cnn(CC(C)NCc2csc(-c3ccco3)n2)c1 (stereo not drawn),11.5%
13,CCc1nnc2n1CCN(C(=O)c1ccc3nc(C)c(C)nc3c1)C2,5.26%
14,Cc1cc(CN(C)C(=O)NC(C)c2nncn2C)no1 (stereo not drawn),3.16%
15,COC(=O)CS(=O)(=O)CCC(=O)N1CCCC1c1ccsc1 (stereo not drawn),5.26%
16,CC(=O)N1CCN(S(=O)(=O)c2ccc(C)c(F)c2)CC1,2.13%
17,CN(C)C(=O)CN1C[C@@H]2CC[C@H](C1)N(Cc1cc(F)ccc1F)C2,4.17%
18,Cc1nn(C)c(N(C)C)c1CNCc1cccnc1-n1cncn1,7.29%
19,Cn1ccnc1CN1CCCCC1Cn1cccn1 (stereo not drawn),6.25%
20,COc1cc(C(=O)N2CCC(c3n[nH]c(C4CC4)n3)CC2)ccc1C,1.04%

row,SMILES,Percent Effect
1,O=C(c1cccnc1)N1C[C@@H]2CC[C@H](C1)N(Cc1cccc(Cl)c1F)C2,9.68%
2,Cc1cc(-c2cnn(CCNC(=O)c3cccnc3)c2C2CC2)on1,5.38%
3,N#Cc1ccc(NCCNc2ccc(C(F)(F)F)cn2)nc1,8.33%
4,Cc1nn(C)c(N(C)C)c1CNCc1cccc(CN(C)C(C)C)c1,5.38%
5,Cc1nnc(NC(=O)CN(C)CC2CCCN2c2cccnn2)s1 (stereo not drawn),5.94%
6,Cc1cc(C(=O)NCc2cccnc2OC(C)C)no1,6.4%
7,OC(CN1CCN(Cc2ccc(F)c(F)c2)CC1)C1CC1 (stereo not drawn),6.45%
8,Cc1noc(C(C)N2CCN(CCC(=O)N3CCCCC3)CC2)n1 (stereo not drawn),3.19%
9,CCc1nc2ccccc2c(=O)n1CC1(O)CCN(S(C)(=O)=O)CC1,5.38%
10,Cn1ccc(CN2CCC(CCc3ccc(O)cc3)CC2)cc1=O,0%
11,CCCNC(=O)N1CCN(Cc2cc(C)no2)CC1,8.37%
12,Cc1cccc(OCCC(=O)N2CCN(S(=O)(=O)N(C)C)CC2)c1C,4.43%
13,Cc1nc2n(n1)CC(NCc1cc(Cl)c3c(c1)OCCCO3)CC2 (stereo not drawn),6.4%
14,COC(=O)N1CCCN(C(=O)NCc2ccc(Cl)s2)CC1,7.29%
15,Cc1cc(C2CCCN(CCCNS(C)(=O)=O)C2)n[nH]1 (stereo not drawn),5.42%
16,CC(C)CC(=O)N1CCCn2cnc(CN3CCCC3=O)c2C1,2.15%
17,O=C(Nc1ccccn1)N(CCO)Cc1ccsc1,8.33%
18,CCSCCC(=O)Nc1ncn(CC(=O)NCc2ccccc2)n1,12.6%
19,OCCn1nccc1C1CCN(CCCOc2ccc(F)cc2)CC1,9.36%

# Molecular target: T1, Tyrosyl-tRNA synthetase, putative (Trypanosoma cruzi (strain CL Brener))
# Test: Trypanosoma cruzi tyrosyl tRNA synthetase (TcYRS) SOP
# Format: functional
# Set-up: scale not given: direction of the effect not stated beside the values
# Settings: 30 µM
row,SMILES,Percent Effect
1,Cc1cnn(CC2CCCCN2CCC(=O)Nc2cc(C)on2)c1 (stereo not drawn),12.7%
2,CNS(=O)(=O)Cc1ccc(CNC(=O)Nc2cn[nH]c2)cc1,13.9%
3,Cc1c(C(=O)NC(CN2CCCC2=O)c2ccccc2)cnn1C (stereo not drawn),9.76%
4,O=C(O)c1nnn(-c2ccc(F)c(F)c2)c1-c1ccncc1,2.6%
5,Cc1ccccc1CCNC(=O)C1CC(=O)N(CC(F)(F)F)C1 (stereo not drawn),18.5%
6,CC(C)CN1CCCC2(CCN(C(=O)c3cnccn3)C2)C1 (stereo not drawn),-3.85%
7,O=C(NCC(F)(F)F)C1CSCN1S(=O)(=O)c1ccc(F)cc1 (stereo not drawn),30.4%
8,CO[C@@H]1CC[C@H]2[C@H]1OCCN2C(=O)C1=CCCC1,14.1%
9,COCC1CN(Cc2ccc(C)o2)Cc2cn(C)nc21 (stereo not drawn),20%
10,Cc1cc(NC(=O)CCc2ccsc2)n(C)n1,7.69%
11,O=C(Cc1ccc(O)c(Cl)c1)N1CCCCC1CCn1cccn1 (stereo not drawn),19.5%
12,Cc1cnn(CC(C)NCc2csc(-c3ccco3)n2)c1 (stereo not drawn),2.53%
13,CCc1nnc2n1CCN(C(=O)c1ccc3nc(C)c(C)nc3c1)C2,15.4%
14,Cc1cc(CN(C)C(=O)NC(C)c2nncn2C)no1 (stereo not drawn),10.3%
15,COC(=O)CS(=O)(=O)CCC(=O)N1CCCC1c1ccsc1 (stereo not drawn),7.69%
16,CC(=O)N1CCN(S(=O)(=O)c2ccc(C)c(F)c2)CC1,15.6%
17,CN(C)C(=O)CN1C[C@@H]2CC[C@H](C1)N(Cc1cc(F)ccc1F)C2,6.17%
18,Cc1nn(C)c(N(C)C)c1CNCc1cccnc1-n1cncn1,12.7%
19,Cn1ccnc1CN1CCCCC1Cn1cccn1 (stereo not drawn),10.1%
20,COc1cc(C(=O)N2CCC(c3n[nH]c(C4CC4)n3)CC2)ccc1C,-2.53%

row,SMILES,Percent Effect
1,O=C(c1cccnc1)N1C[C@@H]2CC[C@H](C1)N(Cc1cccc(Cl)c1F)C2,22.5%
2,Cc1cc(-c2cnn(CCNC(=O)c3cccnc3)c2C2CC2)on1,9.09%
3,N#Cc1ccc(NCCNc2ccc(C(F)(F)F)cn2)nc1,24.4%
4,Cc1nn(C)c(N(C)C)c1CNCc1cccc(CN(C)C(C)C)c1,21%
5,Cc1nnc(NC(=O)CN(C)CC2CCCN2c2cccnn2)s1 (stereo not drawn),1.22%
6,Cc1cc(C(=O)NCc2cccnc2OC(C)C)no1,13.6%
7,OC(CN1CCN(Cc2ccc(F)c(F)c2)CC1)C1CC1 (stereo not drawn),20%
8,Cc1noc(C(C)N2CCN(CCC(=O)N3CCCCC3)CC2)n1 (stereo not drawn),15.6%
9,CCc1nc2ccccc2c(=O)n1CC1(O)CCN(S(C)(=O)=O)CC1,14.3%
10,Cn1ccc(CN2CCC(CCc3ccc(O)cc3)CC2)cc1=O,-17.7%
11,CCCNC(=O)N1CCN(Cc2cc(C)no2)CC1,23.5%
12,Cc1cccc(OCCC(=O)N2CCN(S(=O)(=O)N(C)C)CC2)c1C,16.5%
13,Cc1nc2n(n1)CC(NCc1cc(Cl)c3c(c1)OCCCO3)CC2 (stereo not drawn),25.9%
14,COC(=O)N1CCCN(C(=O)NCc2ccc(Cl)s2)CC1,15.2%
15,Cc1cc(C2CCCN(CCCNS(C)(=O)=O)C2)n[nH]1 (stereo not drawn),3.8%
16,CC(C)CC(=O)N1CCCn2cnc(CN3CCCC3=O)c2C1,6.17%
17,O=C(Nc1ccccn1)N(CCO)Cc1ccsc1,17.1%
18,CCSCCC(=O)Nc1ncn(CC(=O)NCc2ccccc2)n1,28.4%
19,OCCn1nccc1C1CCN(CCCOc2ccc(F)cc2)CC1,16.1%
